M18AAP inhibitor = PfM18AAP inhibitors, malaria aminopeptidase, primary screen, biochemical, QFRET, recombinant enzyme; M18 aspartyl aminopeptidase (Plasmodium falciparum 3D7); H-Glu-NHMec fluorogenic cleavage; inhibition, % at 7.35 µM; 1.2% of 290,000 active; AID 1822, 2009;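 active = inhibition above the campaign mean inhibition over all tested compounds plus 3 SD, cut at about 28% in these data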;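 also: 0% = plate median of test compound wells and 100% = 2 mM ZnCl2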
NPR1 activator = GC-A stimulated cGMP production enhancers – HEK293 GC-A cells, cGMP TR-FRET, EC30 ANP, primary screen. Atrial natriuretic peptide receptor 1 (Homo sapiens), P16066. 0.14% of 370,000 active. AID 1671463, 2021. activation, % at 10 µM. 0% at EC30 ANP, 100% saturating ANP; in the data active = activation above about 40%
Target sequence (P16066 whole entry, looked up): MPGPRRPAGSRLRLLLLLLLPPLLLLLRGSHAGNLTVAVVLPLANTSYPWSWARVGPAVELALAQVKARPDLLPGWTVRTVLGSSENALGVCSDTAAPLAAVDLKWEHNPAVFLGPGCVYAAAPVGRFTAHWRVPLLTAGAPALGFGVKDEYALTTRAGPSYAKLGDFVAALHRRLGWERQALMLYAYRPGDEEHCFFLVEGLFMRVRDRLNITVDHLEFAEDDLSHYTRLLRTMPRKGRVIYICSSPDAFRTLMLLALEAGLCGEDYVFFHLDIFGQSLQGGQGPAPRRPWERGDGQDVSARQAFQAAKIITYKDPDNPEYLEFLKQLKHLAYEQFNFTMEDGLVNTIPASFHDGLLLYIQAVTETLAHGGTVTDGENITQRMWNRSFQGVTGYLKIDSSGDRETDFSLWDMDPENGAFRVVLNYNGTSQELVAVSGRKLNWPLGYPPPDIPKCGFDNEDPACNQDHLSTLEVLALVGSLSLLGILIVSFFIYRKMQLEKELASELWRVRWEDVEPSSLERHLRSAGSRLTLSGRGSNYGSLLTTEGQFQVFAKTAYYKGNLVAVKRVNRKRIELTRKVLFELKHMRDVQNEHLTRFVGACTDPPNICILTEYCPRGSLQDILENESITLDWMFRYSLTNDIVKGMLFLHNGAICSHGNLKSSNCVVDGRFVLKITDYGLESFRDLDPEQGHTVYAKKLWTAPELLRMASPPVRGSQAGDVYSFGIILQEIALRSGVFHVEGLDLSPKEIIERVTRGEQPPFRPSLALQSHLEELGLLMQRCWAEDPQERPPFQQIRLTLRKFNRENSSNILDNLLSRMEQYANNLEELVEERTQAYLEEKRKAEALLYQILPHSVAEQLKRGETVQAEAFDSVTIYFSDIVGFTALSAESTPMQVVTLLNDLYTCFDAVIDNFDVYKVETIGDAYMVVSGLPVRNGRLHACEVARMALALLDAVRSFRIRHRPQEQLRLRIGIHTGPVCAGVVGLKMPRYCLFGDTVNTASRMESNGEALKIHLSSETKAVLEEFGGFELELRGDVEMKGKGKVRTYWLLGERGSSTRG
PLCg1 inh = PLC-gamma1 enzyme inhibitors, primary screen, biochemical, fluorescence, purified enzyme; 1-phosphatidylinositol 4,5-bisphosphate phosphodiesterase gamma-1 (Homo sapiens), P19174; fluorogenic substrate; inhibition, % at 12.2 µM; 0.84% of 370,000 active; AID 720700, 2013
GC-B act = human GC-B receptor activators, primary screen, HEK293 GC-B cells, cGMP TR-FRET, EC30 CNP; Atrial natriuretic peptide receptor 2 (Homo sapiens), P20594; 0% at EC30 CNP, 100% saturating CNP; activation, % at 10 µM; 0.11% of 370,000 active;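 active = activation at 10 µM reaching about 35% in either raw or pattern-adjusted values, limit read from the data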
Rce1 inhib = yeast Rce1p protease inhibitors, primary screen, biochemical, fluorescence, cell-free homogeneous; CAAX prenyl protease 2 (Saccharomyces cerevisiae (strain ATCC 204508 / S288c)), Q03530; yeast membranes, quenched prenylated peptide cleavage fluorescence; calls only; 0.27% of 290,000 active;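 active = fall in fluorescence gain of 50% or more versus controls, with final raw signal at or below 3038400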;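 also: plate controls were neutral control wells for no effect and wells lacking membranes for full effect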
PLCb3 inh = human PLC-beta3 inhibitors, primary screen, biochemical, fluorescence. 0.18% of 370,000 active. inhibition, % at 12.2 µM. Purified PLC-beta3, fluorogenic substrate. 1-phosphatidylinositol 4,5-bisphosphate phosphodiesterase beta-3 (Homo sapiens), Q01970; in the data active = inhibition above about 11%;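 also: 0% = median of compound wells on plate and 100% = full blocker control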
PLCgamma1 ctr = PLC-gamma1 enzyme inhibitors, counter-screen for PLC-beta3 inhibitor project, biochemical, fluorescence. shares compounds with PLCg1 inh. purified PLC-gamma1, fluorogenic substrate. inhibition, % at 12.3 µM. 3.1% of 3,300 active. AID 743258, 2014
PLCbeta3 conf = PLC-beta3 inhibitor confirmation, biochemical, fluorescence, purified enzyme | inhibition, % at 12.3 µM | shares compounds with PLCg1 inh | 1% of 3,300 active | fluorogenic substrate fluorescence; in the data active = inhibition above about 11%
The depositor's hits bear a star; i = inactive; . = no result given. An excerpt weighted towards active compounds, which were near 2.2% of everything screened. Rule as the data show it, unless noted: active = inhibition above about 9.5%; inactive = the rest.

SMILES | M18AAP inhibitor | NPR1 activator | PLCg1 inh | GC-B act | Rce1 inhib | PLCb3 inh | PLCgamma1 ctr | PLCbeta3 conf
O[C@H](COc1ccccc1)CN1CCC(C(O)(c2ccccc2)c2ccccc2)CC1 | . | -11.7 | 5.4 | -13.2 | . | 11.9* | -3.5 | -1.2
CCCC(O)(CCC)C(=O)NN(C(=O)CCl)c1ccccc1 | 1.5 | -1.2 | 9.7* | -3.3 | . | 2.3 | -1.7 | -1.8
O=C(CSCc1ccccc1Cl)N1CCN(c2ccccn2)CC1 | -2.9 | 0.4 | -2.7 | -5.0 | i | 1.0 | . | .
Cc1cc(C)cc(N(CC(=O)NC2CCCC2)S(=O)(=O)c2c(C)[nH]c(=O)[nH]c2=O)c1 | -10.2 | 0.6 | 10.6* | 0.7 | i | 5.8 | 0.6 | -6.9
CC(C)[C@H]1CN=C2N(CCNC(=O)CCC3CCCCC3)[C@H](Cc3ccc(O)cc3)CN21 | -10.5 | 4.6 | 17.7* | 3.9 | i | 6.4 | 3.6 | 6.0
Cc1ccc(-n2c(SC/C=C/c3ccccc3)nnc2-c2cccs2)cc1 | . | -12.4 | -2.1 | -13.2 | . | -0.9 | . | .
CCOC(=O)N(NC(=O)C(O)(c1ccccc1)c1ccccc1)c1ccccc1 | -1.5 | -6.3 | 13.5* | -8.1 | i | 8.0 | -1.3 | 4.2
CCOc1ccc(OCCCC(=O)NNC(=O)c2ccncc2)cc1 | . | 0.6 | 14.6* | 3.0 | i | 7.4 | 8.3 | 1.9
O=C(/C=N/O)Nc1cccnc1 | 2.0 | 1.5 | 0.4 | 1.5 | i | 4.8 | . | .
COc1ccc(Br)cc1S(=O)(=O)NCCCN1CCOCC1 | 2.7 | . | 1.1 | . | i | -1.9 | . | .
COc1ccc(CN2C(NC(=O)OCc3ccccc3)=NC3=CC(C)(C)n4c(=O)n(-c5ccccc5)c(=O)n4C32)c(OC)c1 (stereo not drawn) | . | 2.3 | -17.3 | 11.8 | . | -18.6 | . | .
O=C(Nc1ccccc1Cl)c1cc(C2CCCN(C(=O)CCc3ccccc3)C2)on1 (stereo not drawn) | . | -2.6 | 9.8* | -2.3 | . | 3.3 | -1.0 | -0.1
COC(=O)[C@]12C[C@H](CC(=O)NCc3ccc(C)o3)C(=O)N(Cc3ccccc3)C1=C[C@H](C1CCCC1)O[C@@H]2C | . | -7.0 | 6.8 | -5.2 | . | 12.0* | -7.8 | -3.9
Cc1ccc(S(=O)(=O)Nc2nc3ccccc3nc2N2CCN(c3ccccc3F)CC2)cc1 | 4.2 | 0.1 | -4.2 | 2.9 | i | -4.0 | . | .
Cc1sc2nc(C3CC3)nc(NCCNS(=O)(=O)c3ccccc3)c2c1C | -2.0 | -3.8 | 9.6* | -10.5 | i | 6.5 | -1.5 | 0.2
Cc1c(C(=O)N/N=C/c2cccnc2)sc(=S)n1C | 6.0 | 10.8 | -0.8 | -9.1 | i | -1.9 | . | .
N#CC(c1ccc(Cl)cc1)c1nc2ccccc2nc1C(F)(F)F (stereo not drawn) | -10.5 | -6.1 | -1.8 | -6.4 | i | -1.2 | . | .
COc1ccc(CC(=O)NCC2CCCN(Cc3ccc(F)c(OC)c3)C2)cc1 (stereo not drawn) | 1.0 | -11.2 | 0.2 | -0.4 | i | -2.0 | . | .
CCOC(=O)N(NC(=O)C(O)(C(C)C)C(C)C)c1ccccc1 | -0.7 | 4.2 | -1.4 | 1.0 | i | -1.6 | . | .
Cn1c(=O)oc2cc(S(=O)(=O)N3CCC(C(=O)N4CCN(c5ccccc5)CC4)CC3)ccc21 | 0.4 | -1.7 | 4.4 | -6.9 | . | 2.6 | . | .
Cc1nn(-c2ccc(F)cc2)c2nc(N)c(C#N)c(-c3cccs3)c12 | -10.3 | 14.6 | -371.1 | 4.1 | i | -464.7 | . | .
O=C(O)CNC(=O)C1(NC(=O)OCc2ccccc2)CCCC1 | . | 3.1 | 8.4 | -0.4 | . | 17.4* | -3.1 | 0.1
CC(C)Cn1c2c(c(O)c(C(=O)Nn3c(Cc4ccccc4)nc4ccccc4c3=O)c1=O)CCCC2 | 3.5 | -1.6 | -1.4 | 1.6 | i | -0.5 | . | .
CCOC(=O)CC1(C)Oc2ccccc2N1S(=O)(=O)c1ccc(C)cc1 (stereo not drawn) | . | -3.7 | 9.8* | 4.8 | . | 3.8 | -1.4 | -4.5
Cn1c(=O)oc2cc(S(=O)(=O)N3CCN(c4ccccc4)CC3)ccc21 | 0.8 | -1.1 | 10.6* | 1.0 | i | 3.9 | 6.8 | 2.5
SMILES | M18AAP inhibitor | NPR1 activator | PLCg1 inh | GC-B act | Rce1 inhib | PLCb3 inh | PLCgamma1 ctr | PLCbeta3 conf
O=C(NC1CCCCCC1)C1CCN(S(=O)(=O)c2cnc[nH]2)CC1 | 2.0 | 5.3 | -2.1 | 4.0 | i | 2.4 | . | .
CCOc1cc(CNCc2ccccc2)ccc1OCc1ccc(Cl)cc1 | 5.9 | -15.1 | 17.2* | -8.3 | i | 1.3 | -1.0 | -1.3
O[C@H](COc1ccc(C(F)(F)F)cc1)CN1CCC(C(O)(c2ccccc2)c2ccccc2)CC1 | . | -7.3 | -0.1 | -5.5 | . | -1.1 | . | .
Cc1ccc2nc(-c3ccc(F)cc3)c(Cc3ccsc3)n2c1 | . | 1.3 | -8.0 | 1.1 | . | -16.2 | . | .
CC(C)CCNC(=O)NC(=O)COC(=O)CCN=C1NS(=O)(=O)c2ccccc21 | 1.0 | 1.6 | 11.0* | -4.0 | i | -1.7 | -7.7 | -1.3
CCCC1CCC2(CC1)CCC2OC(=S)NCCc1ccc(Cl)cc1 (stereo not drawn) | . | -7.6 | 0.7 | -5.6 | . | 0.3 | . | .
Cc1cccc(-n2ccnc2SCC(=O)O)c1C | 2.2 | 1.6 | 0.4 | -2.4 | i | -5.5 | . | .
COC(=O)C1CN(Cc2cn(Cc3ccc(Cl)cc3)nn2)CCS(=O)(=O)N1Cc1ccc(OC)cc1 (stereo not drawn) | . | -2.1 | -9.5 | -5.9 | . | -19.1 | . | .
COC(=O)c1cc(COC(=O)c2nc3nc(C)cc(C)n3n2)oc1C | -17.4 | 1.0 | 9.1 | -5.3 | i | 12.0* | 0.6 | 2.8
CCCCN(C)CCCNC(=O)C1(O)c2ccccc2NC(=O)N1c1ccc(Cl)cc1 (stereo not drawn) | 1.6 | 4.5 | 11.7* | 2.9 | i | 3.7 | -4.6 | -6.7
CN1C(=O)c2cc(NC(=O)Nc3ccccc3)ccc2OC[C@H]2O[C@@H](CC(=O)NCc3ccc(-c4ccccc4)cc3)CC[C@@H]21 | . | 3.0 | 2.6 | 1.6 | . | 2.1 | . | .
O=C1NC(=S)S/C1=C\c1ccc(SCc2ccccc2)o1 | 3.5 | -2.9 | 57.5* | 5.2 | . | -15.5 | 28.5* | -20.7
COc1ccccc1-c1cc(C(=O)Nc2ccc(F)cc2F)no1 | -3.2 | -3.2 | 11.7* | 2.3 | i | 5.3 | -117.8 | -105.1
O=C(Nc1ccc2c(c1)OCO2)OC1CCC12CCC(c1ccccc1)CC2 (stereo not drawn) | . | -2.9 | 2.4 | -8.4 | . | -0.9 | . | .
